Measured values as given in PubChem BioAssay (NCI).
This is part of a sample that, as a whole, favours compounds with a hit. Of some 83,000 tested, about 20% had one in any assay.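 96-well plates, one dose, 48 hours. Percent growth reported; active if below 10.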 Unmarked numbers belong to inactive results. The source made the active and inactive calls.

Key:
Experiment in all cases: NCI-60 one-dose screen, 48 h (100 = growth as untreated, 0 = no growth, -100 = all killed)
Conditions in all cases: 10 µM unless noted
NCI-H23 lung = test system: NCI-H23 lung
NCI-H226 lung = test system: NCI-H226 lung
NCI-H322M lung = test system: NCI-H322M lung
HOP-62 NSCLC = test system: HOP-62 NSCLC
NCI-H460 lung = test system: NCI-H460 lung
HOP-92 NSCLC = test system: HOP-92 NSCLC
NCI-H522 lung = test system: NCI-H522 lung
A549/ATCC NSCLC = test system: A549/ATCC NSCLC
786-0 renal = test system: 786-0 renal
COLO 205 colon = test system: COLO 205 colon
DU-145 prostate = test system: DU-145 prostate
K-562 leukemia = test system: K-562 leukemia
MALME-3M melanoma = test system: MALME-3M melanoma
MDA-MB-231 breast = test system: MDA-MB-231 breast
RXF 393 renal = test system: RXF 393 renal
SF-268 CNS = test system: SF-268 CNS
SF-295 CNS = test system: SF-295 CNS
SF-539 CNS = test system: SF-539 CNS
UACC-257 melanoma = test system: UACC-257 melanoma
M14 melanoma = test system: M14 melanoma

Structure (SMILES) | growth (NCI-H23 lung) | growth (NCI-H226 lung) | growth (NCI-H322M lung) | growth (HOP-62 NSCLC) | growth (NCI-H460 lung) | growth (HOP-92 NSCLC) | growth (NCI-H522 lung) | growth (A549/ATCC NSCLC) | growth (786-0 renal) | growth (COLO 205 colon) | growth (DU-145 prostate) | growth (K-562 leukemia) | growth (MALME-3M melanoma) | growth (MDA-MB-231 breast) | growth (RXF 393 renal) | growth (SF-268 CNS) | growth (SF-295 CNS) | growth (SF-539 CNS) | growth (UACC-257 melanoma) | growth (M14 melanoma)
COc1ccc(-c2nc3sc(-c4ccc(Cl)cc4)cn3n2)cc1 | 58.5% | 50.1% | 17.8% | 39.6% | -39.3% (active) | 21.5% | 61% | -30.3% (active) | -75.8% (active) | 52.5% | 80.7% | 61.5% | 50.8% | 13.3% | 59% | 65.1% | 24.2% | 15.4% | 84.6% | 91.1%
O=C(N=c1oc2ccccc2cc1-c1cc2ccccc2[nH]1)Nc1ccc(Cl)cc1 | 86.2% | 95.9% | 87.8% | 83.3% | 99.6% | 95.1% | 88.4% | 96.1% | 94.6% | 122% | 99.2% | 88.8% | 99.2% | 79.5% | 116% | 99.3% | 111% | 90.6% | 108% | 79.6%
COc1ccc(OC)c(/C=C/C(=O)N/N=C/c2ccccc2)c1 | 65.1% | 86.6% | 79.6% | 67.3% | 13.5% | 76.6% | -15.3% (active) | 48.4% | 54.3% | 42.8% | 72.5% | 21.2% | 59% | 71.8% | 45.4% | 60.7% | 48.5% | 51.8% | 51.3% | 27.8%
CCCCCCN(CCCCCC)c1ccc(/C=C2/SC(=O)NC2=O)c(C)c1 | 76.5% | 104% | 87% | 110% | 81.3% | 13.9% | 77.4% | 73.2% | 77.6% | 109% | 102% | 65.2% | 72.9% | 111% | 101% | 89.5% | 65.6% | 117% | 103% | 90.1%
CCOC(=O)c1nc(Nc2ccc(C(C)=O)cc2)sc1C | 94.1% | 98.8% | 96.2% | 105% | 105% | 108% | 87.2% | 94.3% | 96.5% | 106% | 107% | 99.1% | 106% | 104% | 109% | 102% | 92% | 97.2% | 102% | 104%
Cc1cc(=O)oc2cc(OC(=O)CN3CCN(C)CC3)ccc12 | 97.4% | 100% | 105% | 99.3% | 102% | 88.5% | 92.4% | 102% | 105% | 110% | 109% | 93.7% | 112% | 101% | 101% | 97.5% | 101% | 98.4% | 109% | 97.9%
COc1ccc(CNC(=O)[C@H](O)[C@@H](N)Cc2ccccc2)cc1 | 99.9% | 98.8% | 105% | 119% | 106% | 72.8% | 95.6% | 108% | 97.9% | 114% | 113% | 98.4% | 108% | 100% | 107% | 92.7% | 97.9% | 97.2% | 108% | 105%
NCCCNc1nc2ccccc2c2c(=O)c3cccc(F)c3sc12 | 50.5% | 64.1% | 46.8% | 48.1% | -57% (active) | 35.8% | 38.7% | 24% | 52.6% | -43.7% (active) | 12.6% | -28.2% (active) | 80% | 6.07% (active) | 52.4% | 45.9% | 72.8% | 44.2% | 93.5% | 10%
